Screens as filed in PubChem.
NOMO-1 viab: NOMO-1 AML cell viability reduction, primary screen, STK33 inhibitor project, CellTiter-Glo luminescence; NOMO-1 AML viability, 72 h; inhibition, % (no concentration beside the values); 37,000 tested, 7.5% active; AID 2330, 2010; in the data active = inhibition above about 80%
Shh pathway inh: Hedgehog pathway signaling inhibitors, primary screen, luminescence, Shh-LIGHT2 cells, Gli-luciferase; Shh-LIGHT2 Gli-luciferase reporter, 30 h; inhibition, % (no concentration beside the values); 22,000 tested, 2.1% active; AID 2313, 2010;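 active = mean inhibition across valid replicates above about 65%, limit read from the data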;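 also: pathway switched on by Shh-conditioned medium diluted 1 in 25 in low serum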
MITF inh: inhibitors of MITF, primary screen, MITF inhibitor project, cell-based, luminescence. TRPM1 promoter luciferase, 24 h. inhibition, % (test concentration not listed). 37,000 tested, 0.28% active; in the data active = inhibition above about 85%;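 also: human melanocyte line stably carrying TRPM1 promoter luciferase reporter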
PD-1 reverse act: activators reversing PD-1 mediated T-cell inhibition, primary screen, luminescence, primary human CD4 T cells, PD-L1 beads; CellTiter-Glo 96 h; activation, % (test concentration not listed); 29,000 tested, under 10 active; call rule not given here
Each line names hits and unclear results; the compound was inactive in the other large screens. The list is not random: actives were taken first. Their share in the collection is about 8.1%.

C[C@H](CO)N1C[C@H](C)[C@@H](CN(C)Cc2ccc(C(=O)Nc3ccccc3N)cc2)Oc2c(NC(=O)c3nc4ccccc4s3)cccc2C1=O	NOMO-1 viab 110 (no result: Shh pathway inh)
C[C@@H]1CN([C@@H](C)CO)C(=O)c2cccc(NC(=O)c3nc4ccccc4s3)c2O[C@@H]1CN(C)Cc1ccc(C(=O)Nc2ccccc2N)cc1	NOMO-1 viab 127 (no result: Shh pathway inh)
C[C@H](CO)N1C[C@H](C)[C@H](CN(C)Cc2ccc(Cl)c(Cl)c2)Oc2ccc(NS(=O)(=O)c3ccc(F)cc3)cc2C1=O	none
COc1cc(O)c(C(=O)CCc2ccccc2)c(O)c1Cc1ccccc1O	NOMO-1 viab inconclusive, MITF inh 107.7
CCCN(C)C[C@@H]1OCCCC[C@@H](C)Oc2ccc(NS(=O)(=O)c3cn(C)cn3)cc2C(=O)N([C@H](C)CO)C[C@@H]1C	none
COc1c(O)cc2c(c1O)[C@H]1O[C@H](CO)[C@@H](O)[C@H](O)[C@@H]1OC2=O	none (no result: PD-1 reverse act)
CC(C)/C(N)=N/C(=S)Nc1ccccc1	none (no result: Shh pathway inh)
C[C@@H]1CN([C@@H](C)CO)C(=O)c2cc(NC(=O)c3ccncc3)ccc2O[C@@H]1CN(C)CC1CCCCC1	none
COc1ccccc1-c1cc(C(F)(F)F)nc(S(=O)(=O)CCCC(=O)N2CCOCC2)n1	NOMO-1 viab 136 (no result: Shh pathway inh)
c1ccc(-c2cnc3nonc3n2)cc1	NOMO-1 viab 114.5, Shh pathway inh 82.4
C[C@@H]1O[C@@H](O[C@H]2[C@H](O)[C@@H](O)[C@H](OC[C@H]3O[C@@H](OC(=O)[C@]45CCC(C)(C)CC4C4=CCC6[C@@]7(C)CC[C@H](O)C(C)(C)C7CC[C@@]6(C)[C@]4(C)CC5)[C@H](O)[C@@H](O)[C@@H]3O)O[C@@H]2CO)[C@H](O)[C@H](O)[C@H]1O (stereo partly specified)	NOMO-1 viab 121.6, Shh pathway inh 75.7
C[C@@H]1CN([C@H](C)CO)C(=O)c2cccc(NC(=O)Nc3ccc(C(F)(F)F)cc3)c2O[C@@H]1CN(C)Cc1ccc(Cl)c(Cl)c1	none
Cc1noc(C)c1S(=O)(=O)N(C)C[C@@H]1Oc2ccc(NC(=O)C3CC3)cc2CC(=O)N([C@H](C)CO)C[C@H]1C	none (no result: Shh pathway inh)
COc1cc(NC(=O)CSc2ncnc3sc(C)c(C)c23)cc(OC)c1	none (no result: Shh pathway inh, PD-1 reverse act)
C[C@@H]1CN([C@@H](C)CO)C(=O)c2cc(NS(=O)(=O)c3ccc(Cl)cc3)ccc2O[C@@H]1CN(C)Cc1ccc(Cl)c(Cl)c1	NOMO-1 viab 116
C[C@H]1CN([C@@H](C)CO)C(=O)Cc2cc(NC(=O)CCCCCC(=O)Nc3ccccc3N)ccc2O[C@@H]1CN(C)S(=O)(=O)c1ccccc1	none (no result: Shh pathway inh)
O=C(Nc1cccc(Br)c1)c1cccc2c1C(=O)c1ccccc1-2	NOMO-1 viab 101.6 (no result: Shh pathway inh)
C[C@@H]1CCCCO[C@@H](CN(C)S(=O)(=O)c2cccs2)[C@@H](C)CN([C@H](C)CO)C(=O)c2cc(NC(=O)Nc3ccc(C(F)(F)F)cc3)ccc2O1	none (no result: PD-1 reverse act)
CNS(=O)(=O)c1cc(-c2nnc(Nc3ccc(NC(C)=O)cc3)c3ccccc23)ccc1C	none (no result: Shh pathway inh)
Cc1noc(C)c1NC(=O)N(C)C[C@@H]1Oc2ccc(NC(=O)c3ccncc3)cc2CC(=O)N([C@H](C)CO)C[C@H]1C	none (no result: PD-1 reverse act)
Cc1noc(C)c1NC(=O)Nc1ccc2c(c1)C(=O)N([C@H](C)CO)C[C@H](C)[C@@H](CN(C)S(=O)(=O)c1c(C)noc1C)OCCCC[C@@H](C)O2	none
C[C@@H]1CN([C@H](C)CO)C(=O)c2cccc(NC(=O)c3nc4ccccc4s3)c2O[C@H]1CN(C)Cc1ccc(C(=O)O)cc1	none
Cc1ccc(N(CC(O)Cn2c3ccccc3c3ccccc32)S(C)(=O)=O)c(C)c1 (stereo unspecified)	NOMO-1 viab 89.9 (no result: Shh pathway inh)
C[C@@H]1CN([C@@H](C)CO)C(=O)c2cccc(NC(=O)C3CCOCC3)c2O[C@@H]1CN(C)C(=O)Nc1ccc(F)cc1	none
COc1ccc(C(=O)Oc2c(S(=O)(=O)c3ccccc3)c(C)nn2-c2ccccc2)cc1	NOMO-1 viab 116 (no result: Shh pathway inh)
C=C(C(=O)O[C@H]1C[C@]2(C)C(C(C=O)CC[C@H]2O)[C@H]2OC(=O)C(=C)[C@H]12)C(O)CO (stereo partly specified)	NOMO-1 viab 104
C[C@@H]1CCCCO[C@@H](CN(C)CC2CCCCC2)[C@@H](C)CN([C@H](C)CO)C(=O)c2cc(NC(=O)Nc3ccccc3)ccc2O1	NOMO-1 viab 122.5
COc1ccc(S(=O)(=O)Nc2cccc3c2O[C@H](CN(C)C(=O)NC2CCCCC2)[C@@H](C)CN([C@@H](C)CO)C3=O)cc1	none (no result: PD-1 reverse act)
CC(=O)OC(C)(C)/C=C/C(=O)[C@](C)(O)[C@H]1C(O)C[C@@]2(C)[C@@H]3CC=C4[C@@H](C=C(O[C@@H]5O[C@H](CO)[C@@H](O)[C@H](O)[C@H]5O)C(=O)C4(C)C)[C@]3(C)C(=O)C[C@]12C (stereo partly specified)	NOMO-1 viab 117
COc1ccc(OC)c(S(=O)(=O)Nc2ccc(O)c3ccccc23)c1	NOMO-1 viab 127 (no result: Shh pathway inh)
CC1OC(OC2C(CO)OC(OC(=O)[C@]34CCC(C)(C)CC3C3=CCC5[C@@]6(C)CC[C@H](OC7OC(C)C(OC8OCC(O)(COC9OCC(O)C(OC%10OCC(OC%11OCC(O)(CO)C%11O)C(O)C%10O)C9O)C8O)C(O)C7O)C(C)(C)C6CC[C@@]5(C)[C@]3(C)CC4)C(O)C2O)C(O)C(O)C1O (stereo partly specified)	NOMO-1 viab 99.9
O=C1C=CC(=O)N1c1ccccc1	NOMO-1 viab 113.7 (no result: Shh pathway inh)
O=C(NC(=S)N1CCCCC1)c1ccccc1	none
Oc1c(C(Nc2ccccn2)c2c(F)cccc2Cl)cc(Cl)c2cccnc12 (stereo unspecified)	NOMO-1 viab 108 (no result: Shh pathway inh, PD-1 reverse act)
C[C@H]1CN([C@@H](C)CO)C(=O)c2cc(NC(=O)Nc3ccc(F)cc3)ccc2O[C@@H]1CN(C)Cc1ccc(C(F)(F)F)cc1	none
